Activation (protection from cell death) data for 26 molecules are collected here from PubChem BioAssay AID463075 (University of Pittsburgh Molecular Library Screening Center, 2010).

About 150 (0.068%) of roughly 220,000 compounds were called active.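 The calls were made as follows: active = activation, meaning protection from cell death, of at least 50% relative to plate controls; inactive = activation below 50%.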 For the sample, actives were picked, then their nearest neighbours and some compounds at random.

The nature of the experiment: rescue of FADD-deficient Jurkat cells from TNF-alpha death – single concentration, primary screen (AID 463075).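 Also: necroptosis triggered by 40 ng/mL TNF-alpha added together with compound.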 To be noted: Jurkat FADD-/- TNF necroptosis rescue, ATP luminescence, 24 h; at 10 µM; active compounds read high; 0 = TNF only, 100 = no-TNF cells.
`Cc1ccc2nc(SC(C)C(=O)NCc3ccco3)[nH]c2c1` (stereo unspecified): the activation (protection from cell death) was -0.614% (inactive).

In the case of `CCn1c(SCC(=O)Nc2sc(C)c(C)c2C#N)nnc1C1CC1`, the activation (protection from cell death) is 4.46% (inactive). As for `Cc1nnc(Nc2ccccc2F)s1`, the figure is 0.78% (inactive); as for `CCOC(=O)c1c(CC(C)C)csc1/N=C/C1=C(O)CCCC1=O`, 2.28% (inactive); as for `Cc1cccc(NC(=O)c2nc[nH]c2C(=O)NCC(=O)OCc2ccccc2)c1`, -9.45% (inactive). For `NC(=O)c1ccc(NC(=O)COC(=O)C(Cc2ccccc2)NC(=O)c2ccccc2)cc1` (stereo unspecified), the activation (protection from cell death) is 0.97% (inactive). For `CCOc1cc(CNCCN(C)C)c(Cl)cc1OCC(=O)NCCc1ccccc1`, the activation (protection from cell death) is -1.03% (inactive).

For `CCN1C(=O)/C(=C2/Sc3ccc(OC)cc3N2C)SC1=Nc1ccc(C)cc1`, the activation (protection from cell death) is -1.29% (inactive). To `Cn1c(S(=O)(=O)O)nc2ccccc21` belongs 1.18% (inactive). Regarding `O=C(NC(=O)N1CCSCC1)c1c(Cl)cccc1Cl`, the activation (protection from cell death) is 3.73% (inactive).

Take `CCc1cccc(CC)c1NC(=O)COc1ccccc1C(=O)c1cc(C#N)c(=O)n(C2CCCCC2)c1`: the activation (protection from cell death) is 1.06% (inactive).

As for `O=C(Nc1ccn(Cc2ccccc2F)n1)c1ccc(COc2ccc(Cl)cc2Cl)o1`, the activation (protection from cell death) was -6.7% (inactive). `O=C(CCc1ccccc1)Nc1ncc([N+](=O)[O-])s1`: the activation (protection from cell death) is 9.81% (inactive). As for `CC1CCc2c(nc3ncnn3c2Nc2ccc(OC(F)(F)F)cc2)C1` (stereo unspecified), the figure is -5.14% (inactive); as for `CCOC(=O)/C=c1\s/c(=C\c2ccc(C#N)cc2)c(=O)n1CC(=O)Nc1cccc(C)c1C`, 0.5% (inactive). Turning to `CCCOc1ccc(Cc2c(Cl)nc(SC)nc2NC)cc1`, the activation (protection from cell death) is -4.22% (inactive). As for `COC(=O)c1ccc(CN(c2ccccc2OC)S(=O)(=O)c2cccs2)o1`, the figure is 0.0719% (inactive); as for `N#CC1(NC(=O)COc2ccc3oc4ccccc4c3c2)CCCCC1`, 1.8% (inactive). To `FC(F)(F)c1cc(C(F)(F)F)c2ccc(N3CCN(c4ccccc4)CC3)nc2n1` belongs -0.212% (inactive); to `Cc1cc([N+](=O)[O-])nn1Cc1ccc(F)cc1`, 76.6% (active); to `C/C(=N\N=C(N)N)c1ccc(Cl)cc1`, 2.76% (inactive). As for `CCNc1ccc(C(=O)OCC(=O)N2c3ccccc3NC(=O)C2(C)C)cc1[N+](=O)[O-]`, the figure is 1.58% (inactive); as for `COc1ccc(Br)cc1C(=O)Nc1cccc(C)c1C`, 0.986% (inactive); as for `COc1ccc(OC)c(-c2c(=O)n(OCc3ccccc3Br)c3ccccc3[n+]2[O-])c1`, 0.8% (inactive).

Take `COCCCNC(=O)C1CCC(CNS(=O)(=O)c2ccc(OC)cc2)CC1` (stereo unspecified): the activation (protection from cell death) is 1.04% (inactive).

Take `Cn1nccc1NC(=O)Nc1ccc(OC(F)(F)F)cc1`: the activation (protection from cell death) was 2.9% (inactive).
